This is part of a sample that, as a whole, favours compounds with a hit. Of some 83,000 tested, about 20% had one in any assay.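 Cells were grown in 96-well plates and exposed to the test compound at a single concentration for 48 hours; results are reported as percent growth, with values below 10 considered active.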 A number with no mark means an inactive call. Activity calls are given as the source filed them.
Key:
Experiment in all cases: NCI-60 one-dose screen, 48 h (100 = growth as untreated, 0 = no growth, -100 = all killed)
Settings in all cases: 10 µM unless noted
HCT-15 colon = tested on: HCT-15 colon
HT29 colon = tested on: HT29 colon
SNB-75 CNS = tested on: SNB-75 CNS
SNB-19 CNS = tested on: SNB-19 CNS
U251 CNS = tested on: U251 CNS
PC-3 prostate = tested on: PC-3 prostate
SK-MEL-5 melanoma = tested on: SK-MEL-5 melanoma
UACC-62 melanoma = tested on: UACC-62 melanoma
LOX IMVI melanoma = tested on: LOX IMVI melanoma
SK-MEL-28 melanoma = tested on: SK-MEL-28 melanoma

Row | Compound | growth (HCT-15 colon) | growth (HT29 colon) | growth (SNB-75 CNS) | growth (SNB-19 CNS) | growth (U251 CNS) | growth (PC-3 prostate) | growth (SK-MEL-5 melanoma) | growth (UACC-62 melanoma) | growth (LOX IMVI melanoma) | growth (SK-MEL-28 melanoma)
1 | CN1CCN(c2ccc(Nc3nc(NCCCNS(=O)(=O)c4ccc(Cl)cc4)c4sccc4n3)cc2)CC1 | 6.7% (active) | -69.7% (active) | 19.8% | 39.5% | -11.3% (active) | 51.5% | -91.1% (active) | -30.5% (active) | -84.6% (active) | -71.9% (active)
2 | O=C(N/N=C\c1ccc([N+](=O)[O-])cc1)c1ccc2nc(-c3ccc(Br)cc3)[nH]c2c1 | 14.8% | -0.826% (active) | 56.4% | 41.6% | 4.44% (active) | 25% | 2.52% (active) | 31.4% | -52.9% (active) | 36.8%
3 | CC(=O)Nc1ccccc1-c1nc2ccccc2s1 | 96.7% | 105% | 69.8% | 94.6% | 108% | 102% | 99% | 94.3% | 97.3% | 112%
4 | CCCCCc1ccc(S(=O)(=O)Nc2cc(-c3csc(N)n3)ccc2OC)cc1 | 81.8% | 114% | 103% | 91.3% | 95.8% | 90.8% | 84.8% | 75.9% | 107% | 111%
5 | CCN(CC)CCOc1ccc(C(=C(C)Cc2ccc(OC)cc2)c2ccc(OCCN(CC)CC)cc2)cc1 | 7.13% (active) | -4.07% (active) | 76.5% | 74.4% | 9.54% (active) | 66.2% | 31.1% | -37.6% (active) | -80.7% (active) | -82% (active)
6 | Cc1[nH]c(C(=O)Nc2ccccc2OCc2cccc(C(=O)NC3CCCNC3)c2)c(Cl)c1Cl (stereo not given) | -84.2% (active) | -58.9% (active) | 84.1% | -80.4% (active) | -57.6% (active) | -82.2% (active) | -22.9% (active) | -84.4% (active) | -89.8% (active) | -84.9% (active)
7 | O=C1[C@@H]2Cc3c([nH]c4ccccc34)[C@@H](c3ccc(Cl)cc3)N2C(=O)CN1C1CCN(Cc2c(F)cccc2F)CC1 | 24.3% | -10.2% (active) | 25.9% | 47.8% | 38% | 13.8% | 48.8% | 40.7% | 21.3% | 64.8%
8 | Cc1ccc(-c2csc(N/N=C/c3cccs3)n2)cc1 | 59.1% | 99.4% | 81.9% | 101% | 85.8% | 68.2% | 72.8% | 88.9% | 94.5% | 102%
9 | O=C(CCCCCCN1CC(=O)N2[C@@H](c3ccccc3Br)c3[nH]c4ccccc4c3C[C@H]2C1=O)NO | 90.2% | 37.2% | 21.8% | 55.4% | 44.7% | 56% | 30% | 21.6% | -60.4% (active) | 31.6%
10 | C#CCOc1ccccc1/C=N/Nc1nc(-c2ccc(Cl)cc2)cs1 | 104% | 106% | 92.5% | 97.9% | 99.2% | 86.5% | 98.3% | 85.7% | 95.1% | 98.1%
11 | N#Cc1c(-c2ccc(Br)cc2)cc(-c2c[nH]c3ccccc23)nc1N | 16.8% | 27.4% | 37.9% | 66.1% | 52.6% | 55.2% | 58.9% | 64.9% | 28.7% | 59.3%
12 | Cc1ccc2c(n1)C(=O)C(Cl)=C(Nc1ccc(C#N)cc1)C2=O | 1.89% (active) | 106% | 110% | 96.4% | 96.6% | 89.6% | 98.9% | 95.7% | 70.4% | 99.8%
13 | O=S(=O)(NCCCNc1nccc(-c2[nH]c(-c3ccccc3)nc2-c2ccc(F)c(O)c2)n1)c1cccc(F)c1 | 86% | 99.4% | 69.3% | 110% | 99.4% | 77.3% | 46.5% | 18.2% | 70% | 31.8%
14 | O=C1[C@@H]2Cc3c([nH]c4ccccc34)[C@H](c3ccc(Br)cc3)N2C(=O)CN1C1CCN(Cc2c(Cl)cccc2Cl)CC1 | 89.4% | 84.4% | 66.3% | 92.2% | 96.9% | 80% | 95.6% | 78.3% | 91.7% | 111%
15 | Oc1[nH]c2ccc(Cl)cc2c1N=Nc1nc(N=Nc2c(O)[nH]c3ccc(Cl)cc23)nc(N2CCOCC2)n1 | 91.6% | 91.1% | -0.671% (active) | -9.43% (active) | 3.81% (active) | 56.1% | 46.1% | 51.6% | 23.2% | 55%
16 | COc1cc2c3c(cc4c5c(ccc4c3c1OC)OCO5)N(CCN(C)C)C2=O | -6.74% (active) | -9.31% (active) | -75.5% (active) | 1.56% (active) | -2.59% (active) | 6.59% (active) | -90.1% (active) | -64% (active) | -82.6% (active) | -86.6% (active)
17 | CC(C)(O)c1cncc(-c2ccc3ncc(C#N)c(N4CCc5cc(F)c(Cl)cc54)c3c2)c1 | 9.91% (active) | 9.96% (active) | -12.6% (active) | 11.2% | 20.1% | 11.9% | -22.4% (active) | -7.62% (active) | 5.41% (active) | 9.63% (active)
18 | COc1ccc2c(c1)c(/C=N/Nc1ccnc3cc(Cl)ccc13)cn2C | -85.3% (active) | -44.8% (active) | -91.2% (active) | -68.1% (active) | -80.1% (active) | -83.8% (active) | -95% (active) | -57.7% (active) | -78.7% (active) | -85.2% (active)
19 | C[C@@H]1OCC2(CCN(c3cnc(C(=O)Nc4cc(F)cc5cccnc45)cn3)CC2)[C@@H]1N | 20.9% | 32.4% | 65.1% | 78.1% | 75.3% | 55.7% | 94.4% | 54% | 44.5% | 70%
20 | Cc1ccc(CSC2=C(Cl)CN(c3ccc(Cl)cc3)C2=O)cc1 | 99.2% | 116% | 103% | 93.5% | 101% | 107% | 99.8% | 94.7% | 33.9% | 104%
21 | Cn1c2nc3ccccc3c-2cc2ccccc21 | 25% | 30.2% | 82.3% | 45.5% | 41.7% | 46.2% | 31.2% | 46.2% | 18.9% | 76.1%
22 | Cc1ccc(N2CCN(C3=C(Cl)C(=O)c4ncccc4C3=O)CC2)cc1 | 21% | 106% | 99.1% | 70.3% | 72.4% | 63.3% | 90.4% | 29.2% | -32.6% (active) | 80.9%
23 | COc1cc2cc(Oc3ccc(NC(=O)c4cc(C(F)(F)F)cc(C(F)(F)F)c4)cc3)c(C)nc2cc1OCCN1CCOCC1 | 47.1% | 63.8% | 47.7% | 87.6% | 55% | 41.7% | 14.6% | 59.3% | 69.6% | 70.8%
24 | COc1ccc(C(C)=C(c2ccc(OCCN3CCCCCC3)cc2)c2ccc(OCCN3CCCCCC3)cc2)cc1 | -82.1% (active) | -49.9% (active) | -12% (active) | -51.7% (active) | -77.9% (active) | -54.6% (active) | -92% (active) | -65.2% (active) | -84% (active) | -89.3% (active)
25 | O=S(=O)(Oc1ccc(-c2cn3ccsc3n2)cc1)c1cccc(C(F)(F)F)c1 | 96.8% | 107% | 102% | 96.4% | 100% | 97.9% | 98.3% | 81.3% | 112% | 99.6%
26 | CC[C@]12C=CCN3CC[C@]4(C(=C(C(=O)OC)C1)Nc1cc5c(cc14)[C@@H]1[C@H](O5)[C@@H](O)[C@@]4(CC)CC(C(=O)OC)=C5Nc6cc(O)ccc6[C@@]56CCN1C46)C32 (stereo not given in full) | -44.6% (active) | 4.53% (active) | -2.38% (active) | 23.4% | 8.74% (active) | 20.8% | -41.5% (active) | 19% | -83.8% (active) | 17.4%

Reference: PubChem BioAssay (NCI)
